Source: PubChem BioAssay AID1159580 (chemical genetic matrix, 2015)
Values joined by “and” are separate entries in the source; they are usually repeats but may differ in a detail not shown here. Equal values may be shown once. The whole screen tested about 5,500 compounds, of which about 2,000 (36%) were called active. Not shown: some 18% with an inconclusive outcome. No stated cut-off is given here; in the data, active means normalized growth mostly below about 0.91 (no sharp cut-off); inconclusive means no clear call, values can overlap the other calls; inactive means mostly above about 0.92. This is one part of the list.

Assay: chemical genetic growth profiling, strain panel (AID 1159580);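 further: tested at 20 µM; growth read once vehicle control cultures reached saturation at 30 °C; 1 = growth at the plate median or of vehicle wells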
Settings: S. cerevisiae deletion strains, growth OD

Measured: normalized growth

COc1cc(O)c2c(c1)C(=O)c1cc(C)cc(O)c1C2=O
active: locus YDR137W, strain rgp1, stronger effect = lower value 0.76
inactive: locus YAL013W, strain DEP1, stronger effect = lower value 0.991 | locus YAL021C, strain ccr4, stronger effect = lower value 0.987 | locus YAL026C, strain drs2, stronger effect = lower value 0.997 | locus YAL030W, strain snc1, stronger effect = lower value 0.98 | locus YBL061C, strain skt5, stronger effect = lower value 0.994 | locus YBR009C, strain hhf1, stronger effect = lower value 1 | locus YBR021W, strain FUR4, stronger effect = lower value 1.04 | locus YBR023C, strain chs3, stronger effect = lower value 0.988 | locus YBR171W, strain sec66, stronger effect = lower value 0.995 | locus YBR229C, strain ROT2, stronger effect = lower value 1.01 | locus YBR231C, strain swc5, stronger effect = lower value 0.993 | locus YBR279W, strain paf1, stronger effect = lower value 0.998 | locus YCL011C, strain gbp2, stronger effect = lower value 1 | locus YCL016C, strain dcc1, stronger effect = lower value 0.98 | locus YCL029C, strain bik1, stronger effect = lower value 1 | locus YCL061C, strain MRC1, stronger effect = lower value 0.977 | locus YCL069W, strain vba3, stronger effect = lower value 0.995 | locus YCR088W, strain abp1, stronger effect = lower value 0.993 | locus YDL005C, strain med2, stronger effect = lower value 0.971 | locus YDL035C, strain GPR1, stronger effect = lower value 0.997 | locus YDL040C, strain nat1, stronger effect = lower value 0.99 | locus YDL074C, strain BRE1, stronger effect = lower value 0.974 | locus YDL101C, strain DUN1, stronger effect = lower value 1 | locus YDL134C, strain PPH21, stronger effect = lower value 1 | locus YDL185W, strain tfp1, stronger effect = lower value 1 | locus YDL192W, strain arf1, stronger effect = lower value 1.01 | locus YDR001C, strain nth1, stronger effect = lower value 0.998 | locus YDR069C, strain doa4, stronger effect = lower value 0.981 | locus YDR101C, strain arx1, stronger effect = lower value 0.986 | locus YDR150W, strain NUM1, stronger effect = lower value 1.02 | locus YDR159W, strain sac3, stronger effect = lower value 0.965 | locus YDR162C, strain NBP2, stronger effect = lower value 0.982 | locus YDR195W, strain ref2 1.01 | locus YDR297W, strain sur2, stronger effect = lower value 0.977 | locus YDR318W, strain mcm21, stronger effect = lower value 0.971 | locus YDR334W, strain swr1, stronger effect = lower value 1 | locus YDR335W, strain msn5, stronger effect = lower value 0.99 | locus YDR388W, stronger effect = lower value 1 | locus YDR392W, strain spt3, stronger effect = lower value 0.95 | locus YDR502C, strain sam2, stronger effect = lower value 0.989 | locus YEL003W, strain gim4, stronger effect = lower value 0.997 | locus YEL037C, strain rad23, stronger effect = lower value 1.01 | locus YEL061C, strain CIN8 (second series), stronger effect = lower value 0.995 | locus YER015W, strain faa2, stronger effect = lower value 0.999 | locus YER016W, strain bim1, stronger effect = lower value 0.976 | locus YER110C, stronger effect = lower value 1.01 | locus YER111C, strain swi4, stronger effect = lower value 0.987 | locus YER155C, strain BEM2 (second series), stronger effect = lower value 0.973 | locus YER155C, strain BEM2, stronger effect = lower value 1.01 | locus YER167W, strain BCK2, stronger effect = lower value 0.994 | locus YFR010W, strain ubp6, stronger effect = lower value 1.02 | locus YGL078C, strain dbp3, stronger effect = lower value 1.01 | locus YGL086W, strain mad1, stronger effect = lower value 1 | locus YGL167C, strain pmr1, stronger effect = lower value 0.977 | locus YGL173C, strain kem1, stronger effect = lower value 0.993 | locus YGL227W, strain vid30, stronger effect = lower value 1 | locus YGL240W, strain doc1, stronger effect = lower value 0.98 | locus YGL248W, strain PDE1, stronger effect = lower value 1.01 | locus YGL253W, strain hxk2, stronger effect = lower value 1.01 | locus YGR078C, strain PAC10, stronger effect = lower value 0.989 | locus YGR135W, strain pre9, stronger effect = lower value 0.992 | locus YGR229C, strain SMI1, stronger effect = lower value 0.968 | locus YGR252W, strain gcn5, stronger effect = lower value 1.06 | locus YHR013C, strain ard1, stronger effect = lower value 0.997 | locus YHR027C, strain rpn1, stronger effect = lower value 0.999 | locus YHR030C, strain SLT2, stronger effect = lower value 1.01 and 1 | locus YHR079C, strain IRE1 (second series), stronger effect = lower value 0.981 | locus YHR079C, strain IRE1, stronger effect = lower value 1.04 | locus YHR094C, strain hxt1, stronger effect = lower value 1 | locus YHR129C, strain ARP1, stronger effect = lower value 0.998 | locus YHR142W, strain chs7, stronger effect = lower value 1.04 | locus YHR200W, strain rpn10, stronger effect = lower value 1 | locus YIL066C, strain RNR3, stronger effect = lower value 1.01 | locus YIL073C, strain SPO22, stronger effect = lower value 0.991 | locus YIL125W, strain kgd1, stronger effect = lower value 0.994 | locus YIR030C, strain dcg1, stronger effect = lower value 0.993 | locus YJL092W, strain hpr5, stronger effect = lower value 0.997 | locus YJL095W, strain BCK1 (second series), stronger effect = lower value 0.972 | locus YJL095W, strain BCK1, stronger effect = lower value 0.883 and 0.965 | locus YJL115W, strain asf1, stronger effect = lower value 1 | locus YJL129C, strain trk1, stronger effect = lower value 0.981 | locus YJL134W, strain LCB3, stronger effect = lower value 1.01 | locus YJL154C, strain vps35, stronger effect = lower value 0.991 | locus YJL164C, strain tpk1, stronger effect = lower value 0.995 | locus YJL166W, strain qcr8, stronger effect = lower value 0.989 | locus YJL168C, strain set2, stronger effect = lower value 1 | locus YJL187C, strain SWE1 (second series), stronger effect = lower value 1 | locus YJL187C, strain SWE1, stronger effect = lower value 0.985 | locus YJR043C, strain POL32, stronger effect = lower value 1 | locus YJR066W, strain TOR1, stronger effect = lower value 0.987
